Data reported in PubChem BioAssay AID1159580 (chemical genetic matrix, 2015).
Several values for one entry are separate records, joined by “and”; a condition that tells them apart may be missing. Identical values can stand only once. The campaign covered roughly 5,500 compounds. About 2,000 (36%) were called active. Not shown: some 18% with an inconclusive outcome. Rule as the data show it: active = normalized growth mostly below about 0.91 (no sharp cut-off); inconclusive = no clear call, values can overlap the other calls; inactive = mostly above about 0.92. The list shows a part of the results.

Experiment: chemical genetic growth profiling, strain panel (AID 1159580);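 also: tested at 20 µM; growth read once vehicle control cultures reached saturation at 30 °C; 1 = growth at the plate median or of vehicle wells; lower values mean less growth of the strain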
Conditions: S. cerevisiae deletion strains, growth OD

Measured: normalized growth

Oc1c(Cl)cc(Cl)c(Cl)c1Cc1c(O)c(Cl)cc(Cl)c1Cl
active: locus YAL021C, strain ccr4, stronger effect = lower value 0.0649 | locus YAL026C, strain drs2, stronger effect = lower value 0.0639 | locus YAL030W, strain snc1, stronger effect = lower value 0.0572 | locus YBL061C, strain skt5, stronger effect = lower value 0.0628 | locus YBR009C, strain hhf1, stronger effect = lower value 0.0575 | locus YBR021W, strain FUR4, stronger effect = lower value 0.0863 | locus YBR023C, strain chs3, stronger effect = lower value 0.0623 | locus YBR171W, strain sec66, stronger effect = lower value 0.0838 | locus YBR229C, strain ROT2, stronger effect = lower value 0.0457 | locus YBR231C, strain swc5, stronger effect = lower value 0.0612 | locus YBR279W, strain paf1, stronger effect = lower value 0.0633 | locus YCL011C, strain gbp2, stronger effect = lower value 0.0558 | locus YCL016C, strain dcc1, stronger effect = lower value 0.0684 | locus YCL029C, strain bik1, stronger effect = lower value 0.0602 | locus YCL061C, strain MRC1, stronger effect = lower value 0.064 | locus YCL069W, strain vba3, stronger effect = lower value 0.0605 | locus YCR088W, strain abp1, stronger effect = lower value 0.0632 | locus YDL005C, strain med2, stronger effect = lower value 0.0765 | locus YDL035C, strain GPR1, stronger effect = lower value 0.0447 | locus YDL040C, strain nat1, stronger effect = lower value 0.0596 | locus YDL074C, strain BRE1, stronger effect = lower value 0.0681 | locus YDL101C, strain DUN1, stronger effect = lower value 0.0525 | locus YDL185W, strain tfp1, stronger effect = lower value 0.0761 | locus YDL192W, strain arf1, stronger effect = lower value 0.0596 | locus YDR001C, strain nth1, stronger effect = lower value 0.0623 | locus YDR069C, strain doa4, stronger effect = lower value 0.0643 | locus YDR101C, strain arx1, stronger effect = lower value 0.0573 | locus YDR137W, strain rgp1, stronger effect = lower value 0.108 | locus YDR159W, strain sac3, stronger effect = lower value 0.111 | locus YDR162C, strain NBP2, stronger effect = lower value 0.0454 | locus YDR195W, strain ref2 0.126 | locus YDR297W, strain sur2, stronger effect = lower value 0.0566 | locus YDR318W, strain mcm21, stronger effect = lower value 0.0637 | locus YDR334W, strain swr1, stronger effect = lower value 0.0669 | locus YDR335W, strain msn5, stronger effect = lower value 0.061 | locus YDR388W, stronger effect = lower value 0.0571 | locus YDR392W, strain spt3, stronger effect = lower value 0.0734 | locus YDR502C, strain sam2, stronger effect = lower value 0.0651 | locus YEL003W, strain gim4, stronger effect = lower value 0.0558 | locus YEL037C, strain rad23, stronger effect = lower value 0.0567 | locus YEL061C, strain CIN8 (second series), stronger effect = lower value 0.0634 | locus YEL061C, strain CIN8, stronger effect = lower value 0.0485 | locus YER015W, strain faa2, stronger effect = lower value 0.065 | locus YER016W, strain bim1, stronger effect = lower value 0.0638 | locus YER110C, stronger effect = lower value 0.0729 | locus YER111C, strain swi4, stronger effect = lower value 0.0725 | locus YER155C, strain BEM2 (second series), stronger effect = lower value 0.0878 | locus YER155C, strain BEM2, stronger effect = lower value 0.0604 | locus YER167W, strain BCK2, stronger effect = lower value 0.0476 | locus YFR010W, strain ubp6, stronger effect = lower value 0.0712 | locus YGL078C, strain dbp3, stronger effect = lower value 0.108 | locus YGL086W, strain mad1, stronger effect = lower value 0.0548 | locus YGL167C, strain pmr1, stronger effect = lower value 0.0813 | locus YGL173C, strain kem1, stronger effect = lower value 0.0685 | locus YGL227W, strain vid30, stronger effect = lower value 0.0622 | locus YGL240W, strain doc1, stronger effect = lower value 0.0737 | locus YGL248W, strain PDE1, stronger effect = lower value 0.0447 | locus YGL253W, strain hxk2, stronger effect = lower value 0.0537 | locus YGR135W, strain pre9, stronger effect = lower value 0.0633 | locus YGR252W, strain gcn5, stronger effect = lower value 0.179 | locus YHR013C, strain ard1, stronger effect = lower value 0.108 | locus YHR027C, strain rpn1, stronger effect = lower value 0.0624 | locus YHR030C, strain SLT2, stronger effect = lower value 0.0509 and 0.0952 | locus YHR079C, strain IRE1 (second series), stronger effect = lower value 0.0571 | locus YHR079C, strain IRE1, stronger effect = lower value 0.137 | locus YHR094C, strain hxt1, stronger effect = lower value 0.0585 | locus YHR129C, strain ARP1, stronger effect = lower value 0.0547 | locus YHR142W, strain chs7, stronger effect = lower value 0.0728 | locus YHR200W, strain rpn10, stronger effect = lower value 0.0603 | locus YIL066C, strain RNR3, stronger effect = lower value 0.0457 | locus YIL073C, strain SPO22, stronger effect = lower value 0.0959 | locus YIL125W, strain kgd1, stronger effect = lower value 0.0781 | locus YIR030C, strain dcg1, stronger effect = lower value 0.0579 | locus YJL092W, strain hpr5, stronger effect = lower value 0.0606 | locus YJL095W, strain BCK1 (second series), stronger effect = lower value 0.0579 | locus YJL095W, strain BCK1, stronger effect = lower value 0.0575 and 0.0959 | locus YJL115W, strain asf1, stronger effect = lower value 0.0753 | locus YJL129C, strain trk1, stronger effect = lower value 0.0909 | locus YJL134W, strain LCB3, stronger effect = lower value 0.0469 | locus YJL154C, strain vps35, stronger effect = lower value 0.0611 | locus YJL164C, strain tpk1, stronger effect = lower value 0.0591 | locus YJL166W, strain qcr8, stronger effect = lower value 0.0615 | locus YJL168C, strain set2, stronger effect = lower value 0.0584 | locus YJL187C, strain SWE1 (second series), stronger effect = lower value 0.0437 | locus YJR043C, strain POL32, stronger effect = lower value 0.0543 | locus YJR066W, strain TOR1, stronger effect = lower value 0.0109 | locus YKL009W, strain mrt4, stronger effect = lower value 0.13 | locus YKL068W, stronger effect = lower value 0.0876 | locus YKL085W, strain MDH1 (second series), stronger effect = lower value 0.0638 | locus YKL085W, strain MDH1, stronger effect = lower value 0.0638 | locus YKL160W, strain elf1, stronger effect = lower value 0.0626 | locus YKL190W, strain CNB1, stronger effect = lower value 0.0457 | locus YKR001C, strain vps1, stronger effect = lower value 0.064 | locus YKR026C, strain gcn3, stronger effect = lower value 0.063 | locus YKR091W, strain srl3, stronger effect = lower value 0.058 | locus YLL001W, strain dnm1, stronger effect = lower value 0.0618 | locus YLL026W, stronger effect = lower value 0.0568 | locus YLL041C, strain sdh2, stronger effect = lower value 0.0572 | locus YLR027C, strain aat2, stronger effect = lower value 0.0557 | locus YLR039C, strain RIC1, stronger effect = lower value 0.101 | locus YLR058C, strain SHM2, stronger effect = lower value 0.0462 | locus YLR102C, strain apc9, stronger effect = lower value 0.0599 | locus YLR113W, strain HOG1, stronger effect = lower value 0.119 | locus YLR221C, strain rsa3, stronger effect = lower value 0.064 | locus YLR258W, strain gsy2, stronger effect = lower value 0.0646 | locus YLR262C, strain YPT6 (second series), stronger effect = lower value 0.0785 | locus YLR262C, strain YPT6, stronger effect = lower value 0.114 | locus YLR268W, strain sec22, stronger effect = lower value 0.0689 | locus YLR320W, strain mms22, stronger effect = lower value 0.0782 | locus YLR330W, strain CHS5, stronger effect = lower value 0.0515 | locus YLR342W, strain FKS1 (second series), stronger effect = lower value 0.0549 | locus YLR342W, strain FKS1, stronger effect = lower value 0.0674 | locus YLR357W, strain rsc2, stronger effect = lower value 0.132 | locus YLR370C, strain arc18, stronger effect = lower value 0.0635 | locus YLR371W, strain rom2, stronger effect = lower value 0.0617 | locus YLR384C, strain iki3, stronger effect = lower value 0.0627 | locus YLR418C, strain cdc73, stronger effect = lower value 0.102 | locus YML016C, strain PPZ1, stronger effect = lower value 0.0443 | locus YML032C, strain rad52, stronger effect = lower value 0.0719 | locus YML120C, strain ndi1, stronger effect = lower value 0.0723 | locus YML124C, strain tub3, stronger effect = lower value 0.0588 | locus YMR058W, strain fet3, stronger effect = lower value 0.06 | locus YMR078C, strain ctf18, stronger effect = lower value 0.0715 | locus YMR125W, strain sto1, stronger effect = lower value 0.0705 | locus YMR129W, stronger effect = lower value 0.0593 | locus YMR205C, strain PFK2, stronger effect = lower value 0.0865 | locus YMR223W, strain ubp8, stronger effect = lower value 0.064 | locus YMR231W, strain pep5, stronger effect = lower value 0.0739 | locus YMR307W, strain GAS1, stronger effect = lower value 0.095 | locus YNL067W, strain RPL9B, stronger effect = lower value 0.0449 | locus YNL071W, strain lat1, stronger effect = lower value 0.0618 | locus YNL183C, strain NPR1, stronger effect = lower value -0.000219 | locus YNL209W, strain ssb2, stronger effect = lower value 0.0615 | locus YNL233W, strain BNI4, stronger effect = lower value 0.0507 | locus YNL248C, strain rpa49, stronger effect = lower value 0.0739 | locus YNL250W, strain rad50, stronger effect = lower value 0.232 | locus YNL271C, strain bni1, stronger effect = lower value 0.0767 | locus YNL298W, strain CLA4, stronger effect = lower value 0.0832 | locus YNL307C, strain MCK1, stronger effect = lower value 0.0665 | locus YNL322C, strain KRE1 (second series), stronger effect = lower value 0.0815 | locus YNR049C, strain mso1, stronger effect = lower value 0.0574 | locus YNR052C, strain pop2, stronger effect = lower value 0.0618 | locus YOL147C, strain pex11, stronger effect = lower value 0.0569 | locus YOR001W, strain rrp6, stronger effect = lower value 0.0782 | locus YOR061W, strain CKA2, stronger effect = lower value 0.0448 | locus YOR069W, strain VPS5, stronger effect = lower value 0.0463 | locus YOR070C, strain gyp1, stronger effect = lower value 0.0582 | locus YOR080W, strain dia2, stronger effect = lower value 0.0666 | locus YOR083W, strain WHI5, stronger effect = lower value 0.065 | locus YOR106W, strain vam3, stronger effect = lower value 0.0665 | locus YOR136W, strain idh2, stronger effect = lower value 0.0719 | locus YOR144C, strain elg1, stronger effect = lower value 0.0552 | locus YOR184W, strain ser1, stronger effect = lower value 0.075 | locus YOR231W, strain MKK1, stronger effect = lower value 0.112 | locus YOR265W, strain rbl2, stronger effect = lower value 0.065 | locus YOR270C, strain vph1, stronger effect = lower value 0.0914 | locus YOR290C, strain snf2, stronger effect = lower value 0.0645 | locus YOR316C, strain cot1, stronger effect = lower value 0.0584 | locus YPL051W, strain arl3, stronger effect = lower value 0.0639 | locus YPL078C, strain atp4, stronger effect = lower value 0.0652 | locus YPL106C, strain sse1, stronger effect = lower value 0.1 | locus YPL240C, strain hsp82, stronger effect = lower value 0.0579 | locus YPL256C, strain CLN2, stronger effect = lower value 0.116 | locus YPR119W, strain clb2, stronger effect = lower value 0.0624 | locus YPR141C, strain kar3, stronger effect = lower value 0.0848 | locus YPR163C, strain tif3, stronger effect = lower value 0.0697 | locus YPR167C, strain met16, stronger effect = lower value 0.0631 | strain wtn01, stronger effect = lower value 0.0656
